Reference: PubChem BioAssay (NCI)
About 83,000 compounds went through this panel and 20% of them were active in at least one assay; those are over-represented in the sample as a whole.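 Values shown are percent growth following 48 h exposure of cells in 96-well plates to a single concentration of compound; below 10 was considered active.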 Values without a mark were called inactive. The source made the active and inactive calls.

Test system: SR leukemia
Experiment: NCI-60 one-dose screen, 48 h (100 = growth as untreated, 0 = no growth, -100 = all killed)
Details: 10 µM
Experimental: Growth inhibition of the SR human tumor cell line is measured as a screen for anti-cancer activity. Cells are grown in 96 well plates and exposed to the test compound for 48 hours. Compounds are tested at a single concentration, which is 10^-5 M for most compounds. The reported endpoint is percent growth (GI% or GIPRCNT), where numbers from 0 - 100% represent growth inhibition, and numbers from -100% - 0 represent cell death. For example, a value of 40 represents 60% growth inhibition. A value of 0 means no net growth occurred over the course of the experiment. A value of -40 indicates 40% of cells at the beginning of the experiment died by the end of the experiment. A value of -100 means all cells are dead at the end of the experiment.
NCI-60 Human Tumor Cell Lines Screen was performed using the standard one-dose NCI protocol, which is described in more detail at https://dtp.cancer.gov/discovery_development/nci-60/default.htm.
Compounds with GIPRCNT values below 10 were considered active. Activity score was based on GIPRCNT using the following formula: […]
Score is 0 for GIPRCNT values of 100 or above, 50 for GIPRCNT values of 0, and 100 for GIPRCNT values of -100.

SMILES	growth
C[C@@H]1C=C2C(=O)O[C@@H]3CC[C@H](C1)[C@]23O	18.6%
Nc1c(C(=O)Nc2cccc(Br)c2)sc2nc3c(cc12)C(O)CCC3 (stereo not given)	3.95% (active)
COc1cc(-c2cc(/C=C/C(=O)c3ccc4c(c3)OCO4)[nH]n2)cc(OC)c1OC	-15.1% (active)
COc1ccc2nc3cc(Cl)ccc3c(NCCNCC(C)O)c2c1 (stereo not given)	2.01% (active)
O=C(Nc1ccc(Cl)cc1)N1NC(c2ccc(Cl)cc2)C=C1c1ccccc1 (stereo not given)	81.4%
CN(C)C=Nc1cc(Cl)ccc1Cl	108%
Cc1occc1-c1nnc(SCC(=O)c2ccc(NC(=O)CC(C)C)cc2)o1	7.85% (active)
CCCCCCCCCCCC[n+]1ccc(C(N)=O)cc1	14.5%
C#Cc1ccc(-n2c(/C=C/c3cc(OC)cc(OC)c3)nc3ncccc3c2=O)cc1	44.8%
CCCCCCCCN(CCCCCCCC)CCCCCCCCCN1CCCc2cc(OC)ccc21	77.5%
O=C(Nc1cccc(-n2cc(-c3ccncc3)c(-c3ccc(O)c(Cl)c3)n2)c1)Nc1ccc(Cl)c(Cl)c1	-0.568% (active)
CC(C)(C)NC/C(=C\c1ccccc1)C(=O)c1ccccc1	-1.67% (active)
COc1ccc2c(c1)C(=O)c1c-2c(=O)n(CCCN(C)C)c2cc(OC)c(OC)cc12	1.53% (active)
CN(C)N=Nc1nn(C(=O)Nc2ccc(Cc3ccccc3)cc2)c2ccccc12	59.8%
CC12O[C@H](C[C@@H](OC(=O)c3ccccc3)[C@H]1O)n1c3ccccc3c3c4c(c5c6ccccc6n2c5c31)C(=O)NC4=O	50.3%
C=C(NC(=O)C(=C)NC(=O)c1csc(C2=NC3c4csc(n4)C4NC(=O)c5csc(n5)C(C(C)(O)C(C)O)NC(=O)C5CSC(=N5)/C(=C/C)NC(=O)C(C(C)O)NC(=O)c5csc(n5)C3(CC2)NC(=O)C(C)NC(=O)C(=C)NC(=O)C(=C)NC(=O)C(C(C)C)NC2C=Cc3c(C(C)O)cc(nc3C2O)C(=O)OC4C)n1)C(N)=O (stereo not given)	5.93% (active)
COc1ccc(Cn2c(C(N)=O)cc3c2-c2nc(N)ncc2CCC3)cc1	108%
COc1ccc2c(c1)C(=O)c1c-2c(OCCN(C)C)nc2ccccc12	1.16% (active)
O=C1C(=O)c2ccccc2C(O)=C1CCCc1ccc(C2CCCCCC2)cc1	38%
CCCCCCNC(=O)Oc1ccc(/C(=C(/CC)Cc2ccccc2)c2ccc(OCCN3CCCCC3)cc2)cc1	0.769% (active)

SMILES	growth
Cc1cs/c(=N\NC(=O)c2cc(-c3cc4ccccc4o3)nn2-c2ccccc2)n1-c1ccccc1	76.9%
O=C(O)c1ccc(Cl)cc1Nc1ccc(F)cc1	57.2%
Cn1c(C(N)=O)cc2c1-c1nc(Nc3ccccc3)ncc1CCC2	17.3%
COc1ccc2c(c1)C(=O)c1c-2c(OCCN2CCCCC2)nc2ccc(OC)cc12	2.46% (active)
COc1cc(Cc2cc(-c3ccc(Cl)cc3)n[nH]c2=O)ccc1O	-35.7% (active)
Cc1cc(N(CCCNc2ccnc3cc(Cl)ccc23)Cc2ccc3c(c2)OCO3)nc(N2CCCCC2)n1	-41.7% (active)
CCN(CC)CCCOCCCNc1cc(OC)cc2cccnc12	100%
Nc1nc(-c2ccccc2Cl)cc(-c2ccc(Cl)cc2Cl)n1	25.4%
COC(=O)C1=NNC(=S)N(c2cc(C)[nH]n2)C(=O)C1	86.3%
O=C(Nc1cccc(Cl)c1)Nc1nccs1	78.5%
O=C(CNC(=O)OCc1ccccc1)NCC(=O)Oc1ccc([N+](=O)[O-])cc1	101%
CC[C@H]1CCC/C=C/[C@@H]2C[C@H](O)C[C@H]2[C@H](O)/C=C/C(=O)O1	2.29% (active)
C#Cc1ccc(-n2c(/C=C/c3ccc(O)c(OC)c3)nc3ncccc3c2=O)cc1	80.9%
Cn1c([N+](=O)[O-])cnc1/C=C1\Oc2ccccc2C1=O	9.62% (active)
FC(F)(F)c1ccc(-c2cnc(Cl)nc2N2CCC3(CC2)OCCO3)cc1	81.5%
O=C(/C(=C/c1ccccc1)CN1CCCCC1)c1ccccc1	-12.4% (active)
COc1ccc(-c2nsc3c2NC(=O)CC3c2ccc(F)cc2)cc1 (stereo not given)	3.34% (active)
COc1ccc([N+](=O)[O-])c(C(=O)O)c1	93.8%
COc1cc(C)ccc1C(=O)c1ccc(C)cc1OC	-10.2% (active)
COc1ccc(-c2nc3sc(C4CC4)nn3c2/C=C2/C(=O)Nc3ccc(OC)cc32)cc1	26.5%
